Measurements from PubChem BioAssay (EPA / NIEHS).
The source holds several records for some structures; these can differ, active in one and inactive in another. Activity calls are given as the source filed them. The calls were made as follows: active = hit-call score of the fitted dose curve at least 0.9, where 1 is the maximum; inactive = score below 0.9.

Tests used:
[1] = target: Transcription factor E2F1 (Homo sapiens) (UniProt Q01094); test: ATG_E2F_CIS: Attagene CIS-FACTORIAL HepG2 Assay for human E2F Transcription Factor 1 (AID 2282935); settings: HepG2 Attagene cis-reporter, E2F reporter RNA transcripts; actives raise or lower the signal
In short: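 Transient MRTU transfection of HepG2; 24 h compound exposure; RNA → oligo(dT) RT → PCR → FAM label → HpaI cut → CE fluorescence. Gain/loss of signal fit against DMSO.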

[2] = ATG_E_Box_CIS: Attagene CIS-FACTORIAL HepG2 Assay for human Enhancer Box (E-box) (AID 2282936); settings: HepG2 E-box cis-reporter transcription, actives raise or lower the signal
In short: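 Transiently transfected HepG2, endogenous TF-driven reporters, 24 h dosing. Readout: RT-PCR plus capillary electrophoresis of fluorescent reporter fragments. Gain or loss of signal fitted bidirectionally against DMSO baseline.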

[3] = ATG_M_61_CIS: Attagene CIS-FACTORIAL HepG2 Assay for M61 Transcription Factor (Internal Marker) (AID 2282937); settings: HepG2 Attagene CIS-FACTORIAL M61 internal marker reporter; actives raise or lower the signal
In short: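 Multiplexed reporter mRNA assay, HepG2 human hepatoma cells, 24 h treatment. Signal: FAM-labelled, HpaI-digested RT-PCR fragments by CE. Fit: bidirectional, baseline DMSO.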

[4] = ATG_EGR_CIS: Attagene CIS-FACTORIAL HepG2 Assay for human Early Growth Response 1 (EGR1) (AID 2282938); settings: HepG2 Attagene CIS-FACTORIAL EGR reporter mRNA; actives raise or lower the signal
In short: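 Multiplexed cis-reporter system in human hepatoma HepG2 cells, transiently transfected. Cells are dosed for 24 h; reporter transcripts are amplified, fluorescently tagged and sized by capillary electrophoresis, with DMSO as negative control.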

[5] = ATG_M_19_CIS: Attagene CIS-FACTORIAL HepG2 Assay for M19 Transcription Factor (Internal Marker) (AID 2282939); settings: HepG2 Attagene CIS-FACTORIAL M19 internal marker reporter; actives raise or lower the signal
In short: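 Chemical-treated HepG2 (24 h) with MRTU constructs; reporter transcripts detected by fluorescent RT-PCR fragment analysis on capillary electrophoresis. Internal background marker, DMSO as baseline.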

[6] = ATG_ERE_CIS: Attagene CIS-FACTORIAL HepG2 Assay for Estrogen Response Element (ERE) (AID 2282940); settings: HepG2 ERE cis-reporter, Attagene RNA transcript; actives raise or lower the signal
In short: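 Human liver cells (HepG2) bearing transiently transfected, promoter-regulated reporter units were exposed 24 h. Reporter mRNA induction was detected by capillary electrophoresis of labelled RT-PCR products and fitted bidirectionally to DMSO.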

[7] = ATG_Ets_CIS: Attagene CIS-FACTORIAL HepG2 Assay for human Erythroblast Transformation Specific (ETS) (AID 2282941); settings: HepG2 ETS cis-reporter transcription, actives raise or lower the signal
In short: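 RT-PCR/capillary electrophoresis fluorescence read-out of reporter mRNA; HepG2 transient multi-reporter transfection; 24 h compound exposure; gain or loss of signal fitted bidirectionally relative to DMSO.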

[8] = target: Hepatocyte nuclear factor 3-beta (Homo sapiens) (UniProt Q9Y261); test: ATG_FoxA2_CIS: Attagene CIS-FACTORIAL HepG2 Assay for human Forkhead box A2 (FOXA2) (AID 2282942); settings: HepG2 cis-reporter transcription factor activity, 24 h; actives raise or lower the signal
In short: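 Multiplexed cis-element reporter assay in transiently transfected HepG2. Twenty-four hours post-dosing, RNA was reverse-transcribed, amplified, FAM-labelled, HpaI-digested and separated by CE. Activity gain or loss relative to DMSO.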

[9] = ATG_FoxO_CIS: Attagene CIS-FACTORIAL HepG2 Assay for human Forkhead box O (FoxO) (AID 2282943); settings: HepG2 Attagene cis-reporter, FoxO element, mRNA; actives raise or lower the signal
In short: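 Transfected HepG2 reporter cells exposed to test chemical for 24 h; reporter RNA measured by reverse transcription, PCR and fluorescent capillary electrophoresis; curves fitted for increases and decreases against DMSO.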

[10] = ATG_GATA_CIS: Attagene CIS-FACTORIAL HepG2 Assay for human GATA Binding Protein (AID 2282944); settings: HepG2 GATA cis-element reporter, Attagene multiplex mRNA; actives raise or lower the signal
In short: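 Transfected cis-reporter HepG2 cells were treated with chemicals for 24 hours. Total RNA was then converted to cDNA, amplified with reporter-specific primers and analysed by fluorescent capillary electrophoresis, using DMSO-treated wells as baseline.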

[11] = ATG_GLI_CIS: Attagene CIS-FACTORIAL HepG2 Assay for human Zinc Finger Protein GLI1 (AID 2282945); settings: HepG2, Attagene cis-factorial reporter mRNA, GLI element; actives raise or lower the signal
In short: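 Transiently transfected HepG2 cells report endogenous transcription factor activity via cis-element-driven reporter units. After 24 h compound exposure, reporter mRNA was measured by RT-PCR with capillary electrophoresis; bidirectional fitting against DMSO baseline.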

[12] = ATG_GRE_CIS: Attagene CIS-FACTORIAL HepG2 Assay for human Glucocorticoid Response Elements (GRE) (AID 2282947); settings: HepG2 GRE cis-reporter, Attagene multiplex mRNA; actives raise or lower the signal
In short: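 Read-out: fluorescent reporter-transcript fragments separated by capillary electrophoresis after RT-PCR. Transiently transfected HepG2 cells carrying cis-element-driven reporter units were dosed for 24 h; gain or loss of signal fitted against DMSO control.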

[13] = ATG_ISRE_CIS: Attagene CIS-FACTORIAL HepG2 Assay for human Interferon Regulatory Factor 1 (IRF1) binding to an Interferon-Stimulated Response Element (ISRE) (AID 2282948); settings: HepG2 ISRE cis-reporter (Attagene), mRNA transcription readout; actives raise or lower the signal
In short: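 Read-out: fluorescent RT-PCR products resolved by capillary electrophoresis, reporting endogenous transcription factor activity via ISRE-driven reporter mRNA in transfected HepG2 cells dosed for 24 h; gain or loss fitted relative to DMSO.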

[14] = ATG_M_32_CIS: Attagene CIS-FACTORIAL HepG2 Assay for M32 Transcription Factor (Internal Marker) (AID 2282949); settings: HepG2 Attagene cis-factorial M32 reporter, mRNA; actives raise or lower the signal;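 also: background control marker of the multiplexed CIS panel rather than a real target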
In short: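 Using DMSO as baseline, bidirectional curve fits were applied to reporter mRNA signals. These came from transiently transfected HepG2 cells exposed for 24 h, with RNA analysed by RT-PCR, FAM primer extension, HpaI digestion and CE.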

[15] = ATG_M_06_CIS: Attagene CIS-FACTORIAL HepG2 Assay for M06 Transcription Factor (Internal Marker) (AID 2282950); settings: HepG2 Attagene CIS-FACTORIAL M06 internal marker reporter; actives raise or lower the signal
In short: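 Cells (HepG2, transiently carrying cis-driven reporter units) receive chemical for 24 h before RNA isolation. Reporter cDNA is PCR-amplified, FAM-labelled by primer extension, HpaI-digested and sized on a capillary analyser.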

[16] = target: Hypoxia-inducible factor 1-alpha (Homo sapiens) (UniProt Q16665); test: ATG_HIF1a_CIS: Attagene CIS-FACTORIAL HepG2 Assay for human Hypoxia Inducible Factor 1 (HIF1A) (AID 2282951); settings: HepG2 Attagene cis-factorial HIF1a reporter transcription; actives raise or lower the signal
In short: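 Cis-element reporter constructs were transiently transfected into HepG2 cells, which were treated for 24 h; reporter RNA was reverse-transcribed, amplified, labelled and resolved by capillary electrophoresis.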

[17] = target: Hepatocyte nuclear factor 6 (Homo sapiens) (UniProt Q9UBC0); test: ATG_HNF6_CIS: Attagene CIS-FACTORIAL HepG2 Assay for human Hepatocyte Nuclear Factor 6 (HNF6) (AID 2282952); settings: HepG2 Attagene cis-factorial HNF6 reporter transcription; actives raise or lower the signal
In short: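 First, HepG2 cells were transfected with the multiplexed cis reporter library and dosed with chemical for 24 h. Next, RNA was reverse-transcribed, PCR-amplified and fluorescently labelled. Finally, HpaI-digested fragments were read by capillary electrophoresis.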

[18] = target: Heat shock factor protein 1 (Homo sapiens) (UniProt Q00613); test: ATG_HSE_CIS: Attagene CIS-FACTORIAL HepG2 Assay for human Heat Shock Transcription Factor 1 (HSE) (AID 2282953); settings: HepG2 HSE cis-reporter, Attagene RNA transcription; actives raise or lower the signal
In short: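 Liver-derived HepG2 cells carry transiently introduced multiple reporter units governed by cis promoters. Reporter RNA measured 24 h post-dose through reverse transcription, PCR amplification, fluorescent labelling and capillary electrophoresis, normalised to DMSO.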

[19] = ATG_MRE_CIS: Attagene CIS-FACTORIAL HepG2 Assay for human Metal Responsive Element (MRE) (AID 2282954); settings: HepG2 MRE cis-reporter transcription, Attagene multiplex; actives raise or lower the signal
In short: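 RT-PCR/capillary electrophoresis readout of reporter mRNA, 24 h post-dosing, in HepG2 cells transfected with multiplexed cis-regulated reporter constructs. Gain or loss of signal fitted bidirectionally against DMSO baseline.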

[20] = target: Bile acid receptor (Homo sapiens) (UniProt Q96RI1); test: ATG_IR1_CIS: Attagene CIS-FACTORIAL HepG2 Assay for human Nuclear Receptor Subfamily 1 Group H Member 4 (NR1H4), IR1 submotif (AID 2282946); settings: IR1 reporter transcription, actives raise or lower the signal
In short: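 Fluorescence of capillary-separated, HpaI-digested RT-PCR reporter products gave IR1-element mRNA induction in HepG2 cells 24 h after dosing. Endogenous transcription factors drove the cis-regulated reporters; activity was fitted bidirectionally against DMSO.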

Measured: AC50

Sequence of Transcription factor E2F1 (Homo sapiens) (Q01094 whole entry, looked up): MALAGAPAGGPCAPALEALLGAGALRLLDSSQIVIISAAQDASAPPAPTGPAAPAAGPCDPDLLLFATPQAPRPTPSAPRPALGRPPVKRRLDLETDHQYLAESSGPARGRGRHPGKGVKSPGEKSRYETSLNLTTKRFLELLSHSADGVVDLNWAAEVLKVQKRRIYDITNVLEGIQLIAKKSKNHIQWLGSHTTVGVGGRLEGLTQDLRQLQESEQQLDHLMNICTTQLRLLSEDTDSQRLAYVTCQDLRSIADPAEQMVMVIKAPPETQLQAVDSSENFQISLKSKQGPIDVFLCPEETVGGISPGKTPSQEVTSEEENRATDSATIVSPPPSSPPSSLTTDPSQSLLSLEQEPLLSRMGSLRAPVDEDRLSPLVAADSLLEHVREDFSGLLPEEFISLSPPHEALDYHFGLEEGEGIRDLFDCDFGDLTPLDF
Sequence of Hypoxia-inducible factor 1-alpha (Homo sapiens) (Q16665 whole entry, looked up): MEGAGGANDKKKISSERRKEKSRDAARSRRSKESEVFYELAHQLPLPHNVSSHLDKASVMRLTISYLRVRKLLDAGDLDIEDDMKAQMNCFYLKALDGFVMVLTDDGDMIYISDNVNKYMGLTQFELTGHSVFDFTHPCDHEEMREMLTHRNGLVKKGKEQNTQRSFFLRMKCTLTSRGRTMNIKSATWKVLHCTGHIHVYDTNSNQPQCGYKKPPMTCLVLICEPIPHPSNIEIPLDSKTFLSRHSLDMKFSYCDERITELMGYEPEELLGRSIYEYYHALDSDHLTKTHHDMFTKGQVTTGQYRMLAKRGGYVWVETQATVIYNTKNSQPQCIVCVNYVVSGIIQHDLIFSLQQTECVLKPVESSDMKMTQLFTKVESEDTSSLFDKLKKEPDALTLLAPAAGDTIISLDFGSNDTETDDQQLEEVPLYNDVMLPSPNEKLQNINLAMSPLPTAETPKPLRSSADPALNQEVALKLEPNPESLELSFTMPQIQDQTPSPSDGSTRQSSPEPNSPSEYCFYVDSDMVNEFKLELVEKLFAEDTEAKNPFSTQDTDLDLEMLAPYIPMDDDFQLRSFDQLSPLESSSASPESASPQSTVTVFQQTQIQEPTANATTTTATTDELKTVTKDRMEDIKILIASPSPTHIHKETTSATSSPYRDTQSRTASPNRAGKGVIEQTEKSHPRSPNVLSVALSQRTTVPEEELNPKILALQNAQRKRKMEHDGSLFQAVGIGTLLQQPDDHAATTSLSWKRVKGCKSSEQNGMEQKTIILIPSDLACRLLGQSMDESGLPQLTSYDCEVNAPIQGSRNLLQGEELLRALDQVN
Sequence of Heat shock factor protein 1 (Homo sapiens) (Q00613 whole entry, looked up): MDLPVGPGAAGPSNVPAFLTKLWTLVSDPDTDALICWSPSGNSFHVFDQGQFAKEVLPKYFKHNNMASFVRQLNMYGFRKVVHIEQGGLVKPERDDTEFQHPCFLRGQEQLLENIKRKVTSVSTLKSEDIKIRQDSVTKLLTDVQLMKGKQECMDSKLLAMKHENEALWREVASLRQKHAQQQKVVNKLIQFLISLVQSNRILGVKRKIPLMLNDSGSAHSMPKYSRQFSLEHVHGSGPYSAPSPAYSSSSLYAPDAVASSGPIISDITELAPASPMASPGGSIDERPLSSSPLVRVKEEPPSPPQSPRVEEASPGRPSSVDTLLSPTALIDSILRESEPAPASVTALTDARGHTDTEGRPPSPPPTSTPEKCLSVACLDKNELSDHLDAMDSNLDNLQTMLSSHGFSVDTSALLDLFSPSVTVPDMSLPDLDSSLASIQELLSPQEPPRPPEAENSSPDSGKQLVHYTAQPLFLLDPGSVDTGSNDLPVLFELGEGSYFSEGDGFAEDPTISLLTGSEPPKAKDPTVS
Sequence of Bile acid receptor (Homo sapiens) (Q96RI1 whole entry, looked up): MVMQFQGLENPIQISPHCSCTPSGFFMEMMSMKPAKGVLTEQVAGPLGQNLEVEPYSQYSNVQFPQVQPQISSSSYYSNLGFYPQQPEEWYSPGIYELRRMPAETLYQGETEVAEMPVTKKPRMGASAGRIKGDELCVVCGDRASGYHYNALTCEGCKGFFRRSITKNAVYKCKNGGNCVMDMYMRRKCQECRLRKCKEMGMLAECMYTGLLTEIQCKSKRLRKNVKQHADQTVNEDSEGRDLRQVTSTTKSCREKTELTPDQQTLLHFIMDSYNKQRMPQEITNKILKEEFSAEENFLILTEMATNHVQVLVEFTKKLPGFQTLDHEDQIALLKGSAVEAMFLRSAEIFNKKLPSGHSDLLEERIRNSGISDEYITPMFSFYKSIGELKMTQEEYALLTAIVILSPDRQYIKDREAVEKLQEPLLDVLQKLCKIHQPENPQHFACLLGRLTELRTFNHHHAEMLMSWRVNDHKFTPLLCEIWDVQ
Sequence of Hepatocyte nuclear factor 6 (Homo sapiens) (Q9UBC0 whole entry, looked up, the tested form may be a part): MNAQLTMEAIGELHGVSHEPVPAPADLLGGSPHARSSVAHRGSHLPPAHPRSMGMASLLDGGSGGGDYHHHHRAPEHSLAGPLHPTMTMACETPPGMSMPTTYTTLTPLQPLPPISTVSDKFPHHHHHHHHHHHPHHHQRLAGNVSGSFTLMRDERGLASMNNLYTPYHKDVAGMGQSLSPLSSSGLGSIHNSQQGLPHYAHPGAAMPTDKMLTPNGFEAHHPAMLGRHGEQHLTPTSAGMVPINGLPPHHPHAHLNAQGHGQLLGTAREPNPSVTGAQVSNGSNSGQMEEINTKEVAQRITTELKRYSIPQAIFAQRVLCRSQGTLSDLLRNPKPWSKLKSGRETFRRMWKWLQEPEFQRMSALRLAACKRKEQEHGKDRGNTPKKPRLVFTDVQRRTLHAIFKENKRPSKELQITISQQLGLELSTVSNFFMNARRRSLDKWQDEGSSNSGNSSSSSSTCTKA
Sequence of Hepatocyte nuclear factor 3-beta (Homo sapiens) (Q9Y261 whole entry, looked up): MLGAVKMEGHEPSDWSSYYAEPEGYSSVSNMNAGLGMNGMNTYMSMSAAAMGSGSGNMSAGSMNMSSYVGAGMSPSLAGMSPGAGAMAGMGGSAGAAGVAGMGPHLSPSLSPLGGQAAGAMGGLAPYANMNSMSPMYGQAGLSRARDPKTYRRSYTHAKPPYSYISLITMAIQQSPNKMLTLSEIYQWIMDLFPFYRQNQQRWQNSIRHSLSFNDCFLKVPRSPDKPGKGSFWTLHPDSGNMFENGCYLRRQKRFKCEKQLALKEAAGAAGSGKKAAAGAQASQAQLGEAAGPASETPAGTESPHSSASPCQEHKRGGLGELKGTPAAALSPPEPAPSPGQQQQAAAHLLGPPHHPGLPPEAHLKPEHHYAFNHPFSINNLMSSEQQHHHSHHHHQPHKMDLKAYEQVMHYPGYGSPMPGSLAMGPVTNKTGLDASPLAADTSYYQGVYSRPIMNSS

N#CN
not listed: [20]
inactive: all other assays above

O=C(O)C(F)(F)C(F)(F)C(F)(F)C(F)(F)C(F)(F)C(F)(F)C(F)(F)F
not listed: [6] | [12] | [18] | [20]
inactive: all other assays above

CCCN(CCC)c1c([N+](=O)[O-])cc(C(F)(F)F)cc1[N+](=O)[O-]
not listed: [12]
inactive: all other assays above

CNC(=O)Oc1ccccc1OC(C)C
not listed: [20]
inactive: all other assays above

CCCN(CCOc1c(Cl)cc(Cl)cc1Cl)C(=O)n1ccnc1
active: [18] 2.61 µM | [19] 18.6 µM
inactive: [1] | [2] | [3] | [4] | [5] | [7] | [8] | [9] | [10] | [11] | [20] | [12] | [13] | [14] | [15] | [16] | [17] | [18] | [19]

CC[C@H](C)[C@H]1O[C@]2(C=C[C@@H]1C)C[C@@H]1C[C@@H](C/C=C(\C)[C@@H](O[C@H]3C[C@H](OC)[C@@H](O[C@H]4C[C@H](OC)[C@@H](O)[C@H](C)O4)[C@H](C)O3)[C@@H](C)/C=C/C=C3\CO[C@@H]4[C@H](O)C(C)=C[C@@H](C(=O)O1)[C@]34O)O2 (tested in a mixture with another compound)
not listed: [20]
inactive: all other assays above

Cc1[nH]c(=O)n(C(C)(C)C)c(=O)c1Cl
active: [19] 50 µM
not listed: [12]
inactive: all other assays above

CNC(=O)CSP(=S)(OC)OC
not listed: [12] | [20]
inactive: all other assays above
